According to PubChem BioAssay AID1628 (Sanford-Burnham Center for Chemical Genomics, 2009):
About 930 (0.49%) of roughly 190,000 compounds were called active. This is one part of the list. Potency and affinity values are given separately. Unmarked numbers belong to inactive results.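 Rule for the calls: active = z-score of insulin promoter reporter brightness in nuclei below -3 at 5 µM, with at least 500 cells counted; inconclusive = wells with under 500 cells, flagged as toxic or sparse; inactive = the rest.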

Experiment: decrease of insulin promoter-GFP reporter – imaging, high-content screening, mouse beta cells (AID 1628)
Conditions: MIN6 insulin promoter GFP reporter, at 5 µM, stronger effect = lower value

Compound	z-score
Cc1cc(Cl)n2nc(C)c(-c3ccc(Cl)cc3)c2n1	-5.26 (active)
O=C1S/C(=C/c2ccc(N3CCOCC3)o2)C(=O)N1Cc1ccc(F)cc1	11.4
O=C(/C=C/c1ccco1)NC(=S)Nc1ccccc1N1CCCC1	3.08
COc1ccc(C(=O)c2sc3nc(-c4ccccc4)ccc3c2N)cc1OC	5.8
c1cncc(-c2nc(NCc3ccco3)c3ccccc3n2)c1	-3.11 (active)
CN(C)C(=O)CSc1nnc(-c2cnccn2)n1C	0.77
CCOC(=O)CN1CC23C=CC(O2)C(C(=O)Nc2cc(OC)ccc2OC)C3C1=O (stereo not drawn)	4.17
COc1ccc(N2CCN(C(=O)C3CCC(Cn4c(=S)[nH]c5ccccc5c4=O)CC3)CC2)cc1 (stereo not drawn)	-3.35 (active)
C1=C(c2ccccc2)Nc2nnnn2C1	3.1
O=C(NCCc1ccc(Cl)cc1)c1cccs1	1.56
CC1CN(S(=O)(=O)c2ccc(C(=O)Nc3sc4c(c3C(N)=O)CCN(C)C4)cc2)CC(C)O1 (stereo not drawn)	11
COC(=O)C1=C(N)n2c(s/c(=C\c3cccnc3)c2=O)=C(C(=O)OC)C1c1cccnc1 (stereo not drawn)	3.21
Cc1ccc(S(=O)(=O)CCSc2nc(C)cc(C(F)(F)F)c2C#N)cc1	10.9
CC(C)Cn1c(=O)c2c(nc3n2CCCN3CCc2ccccc2)n(C)c1=O	-4.13 (active)
Brc1ccc(Oc2nsnc2N2CCOCC2)cc1	3.88
Cc1ccc(N=C2NC(=O)/C(=C/c3cn(C)c4ccccc34)S2)cc1C	3.02
Cc1cc(N2CCOCC2)ccc1/C=C1/SC(=O)NC1=O	1.71
COc1ccc(OC)c(C(c2nnnn2C2CCCC2)N2CCN(c3ccccc3F)CC2)c1 (stereo not drawn)	-4.67 (active)
COc1ccc(S(=O)(=O)N2CCCCC2)cc1NC(=O)CSc1ncnc2ccccc12	-4.48 (active)
COc1ccc(NC(=O)CCN2CCCC(C)C2)cc1 (stereo not drawn)	1
O=C(CSc1ccc2ccccc2c1)NCCc1ccc(O)c(O)c1	-3.3 (active)
CN(C)c1ccc(/C=C/C(O)=C2/C(=O)N(C)C3(C)CC2c2ccccc2O3)cc1 (stereo not drawn)	3.04
CCN(CC)C(=O)C1CCN(Cc2cccc(OCc3ccccc3)c2)CC1	-4.22 (active)
COc1ccc(NC(=O)c2sc3nc(-c4cccnc4)ccc3c2N)cc1	6.04
COc1cc(=O)n(C)c2c(OCC3OC(C)(C)OC3(C)C)cccc12 (stereo not drawn)	-0.95

Compound	z-score
COc1cc(OC)c(OC)cc1/C=C1\Oc2cc(OS(C)(=O)=O)ccc2C1=O	5.02
CCC(C)(C(=O)NC1CCCC1)N(C(=O)CNC(C)=O)c1ccccc1 (stereo not drawn)	3.46
CC(=O)Nc1ccc(N2C(=O)C3C4CC(=O)C(c5ccccc54)C3C2=O)cc1 (stereo not drawn)	-5.05 (active)
Oc1c(C(c2ccccn2)N2CCCCC2)cc(Cl)c2cccnc12 (stereo not drawn)	-5.13 (active)
CCSc1ccc(C(=O)Nc2ccc(Br)cn2)cc1[N+](=O)[O-]	1.11
CCc1ccc2[nH]c(=O)c(CN(Cc3ccc4c(c3)OCO4)Cc3nnnn3C3CCCC3)cc2c1	-5.41 (active)
CCOC(=O)COc1ccc(C(=O)NC2CCCCC2)cc1	4.25
Cc1ccc(-c2cc(N)n(-c3ccccc3)n2)cc1	5.28
OC1(c2cn(Cc3ccccc3)nn2)CCCCC1	5.88
CCc1ccc(CN(C)C(=O)CCc2nnc(-c3ccc(-c4ccccc4)cc3)o2)nc1	-3.31 (active)
CCc1cc(C(=O)Cc2cnn(-c3ccccc3)c2)c(O)cc1O	0.58
CC1(C)Cc2c(ccc3ccccc23)C(c2cc3ccccc3oc2=O)=N1	4.19
Nc1cccc2c1C(=O)N(C(=O)c1cccc(S(=O)(=O)N3CCCC3)c1)C2=O	3.15
CCN(C(=S)Nc1cccnc1)c1cccc2ccccc12	-3.01 (active)
COc1cc(N2CCCC2)c(OC)cc1/C=C(/C#N)c1cccc(F)c1	3.95
Cc1ccc(S(=O)(=O)NCc2ccncc2)c(C)c1C	-6.46 (active)
Cc1onc(-c2c(Cl)cccc2Cl)c1C(=O)NCc1ccco1	-0.41
COc1ccc(OCCC(=O)NC2CCCCC2)cc1	-3.45 (active)
CC(=O)c1c(COC(=O)c2ccncc2)nc2ccccc2[n+]1[O-]	4.18
CN(C)c1ccc(N/C=C/C(=O)c2ccc(F)cc2)cc1	-5.01 (active)
CCN1CC=C2C(C#N)=C(N)C(C#N)(C#N)[C@H](c3cccc(OC)c3OC)[C@H]2C1	11.6
CCN(CC)c1ccc(C(=O)N/N=C/c2ccc(N3CCOCC3)cc2)cc1	3.38
COC(=O)c1c[nH]n2c(=O)c(Cc3ccc(F)cc3Cl)c(C)nc12	3.42
Cc1oc(C)c2c(=O)ccc3c(c12)OC(N)=C(C#N)C3c1ccccc1 (stereo not drawn)	6.6
CCn1c2ccccc2c2nnc(SCC(=O)Nc3cc(C)on3)nc21	3.98

Compound	z-score
COc1ccc(Cc2nc(-c3ccc(NC(=O)c4cccnc4)cc3)no2)cc1	-4.08 (active)
COc1cccc(/C=N/NC(=O)c2oc3nc(-c4ccccc4)cc(-c4ccco4)c3c2N)c1	3.3
COc1ccc(S(=O)(=O)N(C)CC(=O)Nc2ccc3c(c2)OCO3)cc1OC	-5.9 (active)
CCC(CC)COC(=O)C(C#N)c1nc2ccccc2nc1N1CCN(CC)CC1 (stereo not drawn)	-3.84 (active)
Cc1nnc(SCC(=O)c2cc(C)n(-c3ccc4c(c3)OCO4)c2C)s1	-4.16 (active)
Cc1cc(C2C(C#N)=C(N)Oc3n[nH]c(C)c32)c(C)s1 (stereo not drawn)	3.37
Cc1ccc2nc(NCCC(=O)O)nc(-c3ccccc3)c2c1	4.16
COc1cccc(-c2nn(C)c3sc(C(=O)N4CCN(c5ccccn5)CC4)cc23)c1	-10.4 (active)
Oc1ccc(/C=N/Nc2ccnc3cc(Cl)ccc23)c(O)c1	5.11
CC(C)N=c1scc(-c2ccco2)n1/N=C/c1ccc(O)c(O)c1	-5.1 (active)
Oc1c(/C=C/C=C/C=Nc2ccccc2)sc(=S)n1Cc1ccccc1	3.27
CCCS(=O)(=O)N1CCC(C(=O)N2CCOCC2)CC1	4.02
O=C(N=C1SCC(=O)N1c1ccccc1Cl)c1ccccc1	5.04
Cc1cc(Nc2nn(C)c(N)c2C#N)ccc1F	6.01
COc1ccc(C2=Nn3c(nnc3-c3ccccc3OC)SC2)cc1OC	-3.31 (active)
COc1cc(OC)c2c(-c3ccccc3)cc(=O)oc2c1	-1.04
COc1ccc(C2/C=C\CN(S(=O)(=O)c3cccc4cccnc34)CC(=O)N2Cc2ccc(F)cc2)cc1 (stereo not drawn)	7.49
Cc1nccn1CCc1n[nH]c(=S)n1Cc1ccccc1	-4.01 (active)
CCOc1ccccc1OCCCCCc1c(C)n[nH]c1C	-3.04 (active)
NS(=O)(=O)c1cccc2cccnc12	5.52
COc1cccc(NC2C=CS(=O)(=O)C2)c1 (stereo not drawn)	1.43
O=C(NCCCn1ccnc1)/C(=C/c1ccco1)NC(=O)c1cccs1	3.41
CCOc1ccc(-c2c(C#N)c(N)nc3sc(C(=O)c4ccccc4)c(N)c23)cc1	9.11
CNC(=O)c1c(NC(=O)c2ccc(S(=O)(=O)N3CCCc4ccccc43)cc2)sc2c1CCN(C)C2	8.33
O=C1CN(C(=O)COc2ncnc3ccccc23)c2ccccc2N1	4.05

Compound	z-score
CCOC(=O)C1C(=O)C=C(/C=C/c2ccc(N(C)C)cc2)CC1c1ccccc1 (stereo not drawn)	9.81
Cc1nn(C)c(C)c1NC(=O)CSc1nnc(C)n1-c1ccccc1	0.56
CCOc1cccc(NC(=O)Cc2cccs2)c1	-3.39 (active)
COc1ccc(S(=O)(=O)N(CCCN2CCCC2=O)Cc2cc3c(C)ccc(C)c3[nH]c2=O)cc1	-4.34 (active)
CCN1/C(=C/c2ccc3cc(C)ccc3[n+]2CC)Sc2ccccc21	16.5
Cc1cc(=O)oc2cc(OCC(=O)OCC(=O)NC3CC3)ccc12	3.8
COC(=O)CSc1nc2ncc(Cl)cc2[nH]1	-4.43 (active)
CCCCNC(=O)/C(C#N)=c1\s/c(=C\c2ccccc2OC(F)F)c(=O)n1CCCOC	4.53
C=CCSc1nnc(NC(=O)c2cccc(S(=O)(=O)N3CCOCC3)c2)s1	3.22
CCC(=O)N1CCN(c2ccccc2NC(=O)COc2cc(C)ccc2C(C)C)CC1	-3.26 (active)
N#CC1CC(c2ccc([N+](=O)[O-])cc2)=NN1c1ccc([N+](=O)[O-])cc1 (stereo not drawn)	5.36
Cc1ccccc1-n1ncc2c(SCC(=O)NCc3cccs3)ncnc21	3.57
COc1cc2c(cc1OC)C1=CC(=O)C(=O)N1C(C)(C)C2	6.34
CCn1cc(C(=O)O)c(=O)c2cnc(N3CCN(C(=O)Nc4cccc5ccccc45)CC3)nc21	-5.9 (active)
O=C(CCl)Nc1cccc2ncccc12	4.01
COC(=O)c1cc2c(-c3ccccc3)cc3ccccn3c-2c1C(=O)OC	3.3
OCCC1CN(Cc2cccn2-c2ncccn2)CCN1CCc1ccccc1 (stereo not drawn)	-3.43 (active)
CCOc1ccc(OCCCCn2ccnc2)cc1	3.52
Cc1cc(=O)oc2cc(OC(=O)c3ccccc3)ccc12	-0.09
COc1cc(-c2cc(=O)c3ccccc3o2)ccc1O	-1.08
O=C1c2cccc3c(O)ccc(c23)C(=O)N1Cc1ccco1	12.8
CC(C)CCn1nc(C(=O)Nc2nc3c(s2)CCCC3)c2ccccc2c1=O	-3.57 (active)
COC(=O)c1sc2ccccc2c1-n1cccc1C(=O)C(=O)Nc1ccc(F)cc1	5.4
